Reference: the supplement of paper PMC6555819

Columns and labels:
Assay in all cases: PBM binding z-score (relative to random genomic background probes); higher = stronger binding; sequences stand for … in GC…GCGATTGACAGCGTAGAATGAAGG
[1] = test system: FXR:RXRa (NR concentration 270 nM, RXRa partner concentration 90 nM)
Summary of the method: (§1)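 Antibodies against each partner of ligand-free nuclear receptor dimers (one per run) detected binding on custom Agilent 4×180K protein-binding microarrays after 1 h incubation. The double-stranded probes had 34-nt variable regions carrying direct-repeat seeds, single-nucleotide variants, half-site ablations and random human genomic background sequences. Binding z-scores, from regression-normalized fluorescence, use the random background probes as reference.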

[2] = test system: LXRa:RXRa (NR concentration 270 nM, RXRa partner concentration 90 nM)
Summary of the method: as §1

[3] = test system: LXRa homodimer (NR concentration 270 nM)
Summary of the method: as §1

[4] = test system: LXRb:RXRa (NR concentration 270 nM, RXRa partner concentration 90 nM)
Summary of the method: as §1

[5] = test system: LXRb homodimer (NR concentration 270 nM)
Summary of the method: as §1

[6] = test system: PPARa:RXRa (NR concentration 270 nM, RXRa partner concentration 90 nM)
Summary of the method: as §1

[7] = test system: PPARg:RXRa (NR concentration 180 nM, RXRa partner concentration 90 nM)
Summary of the method: as §1

[8] = test system: PPARg:RXRa 270nM:90nM, anti-RXR (NR concentration 270 nM, RXRa partner concentration 90 nM)
Summary of the method: as §1

[9] = test system: PPARg:RXRa 30nM:10nM, anti-RXR (NR concentration 30 nM, RXRa partner concentration 10 nM)
Summary of the method: as §1

[10] = test system: PPARg:RXRa 90nM:30nM, anti-RXR (NR concentration 90 nM, RXRa partner concentration 30 nM)
Summary of the method: as §1

[11] = test system: PPARg:RXRa DBDmut IVT, anti-RXR (DBD mutation: RXRa K156A/R161A, NR concentration 270 nM, RXRa partner concentration 90 nM)
Summary of the method: as §1

[12] = test system: PPARg:RXRa IVT, anti-PPARg (NR concentration 270 nM, RXRa partner concentration 90 nM)
Summary of the method: as §1

[13] = test system: PPARg DBDmut:RXRa IVT, anti-PPARg (DBD mutation: PPARg1 K132A/R137A, NR concentration 270 nM, RXRa partner concentration 90 nM)
Summary of the method: as §1

[14] = test system: PPARg DBDmut IVT, anti-PPARg (DBD mutation: PPARg1 K132A/R137A, NR concentration 270 nM)
Summary of the method: as §1

[15] = test system: PPARg homodimer (NR concentration 180 nM)
Summary of the method: as §1

[16] = test system: PXR:RXRa (NR concentration 270 nM, RXRa partner concentration 90 nM)
Summary of the method: as §1

[17] = test system: PXR homodimer (NR concentration 270 nM)
Summary of the method: as §1

[18] = test system: RARa:RXR (NR concentration 270 nM, RXRa partner concentration 90 nM)
Summary of the method: as §1

[19] = test system: RARa homodimer (NR concentration 270 nM)
Summary of the method: as §1

[20] = test system: RARb:RXRa (NR concentration 270 nM, RXRa partner concentration 90 nM)
Summary of the method: as §1

| Sequence | PBM binding z-score [1] | PBM binding z-score [2] | PBM binding z-score [3] | PBM binding z-score [4] | PBM binding z-score [5] | PBM binding z-score [6] | PBM binding z-score [7] | PBM binding z-score [8] | PBM binding z-score [9] | PBM binding z-score [10] | PBM binding z-score [11] | PBM binding z-score [12] | PBM binding z-score [13] | PBM binding z-score [14] | PBM binding z-score [15] | PBM binding z-score [16] | PBM binding z-score [17] | PBM binding z-score [18] | PBM binding z-score [19] | PBM binding z-score [20] |
| --- | --- | --- | --- | --- | --- | --- | --- | --- | --- | --- | --- | --- | --- | --- | --- | --- | --- | --- | --- | --- |
| ACTTACGGGTCAGCGAGGTTATAGCACGCGTATA | 4.94 | 3.87 | 0.399 | 3.41 | 0.42 | 4.9 | 3.94 | 4.15 | 1.13 | 2.59 | 1.92 | 3.48 | 0.822 | 0.254 | 1.62 | 4.18 | 1.12 | 4.25 | 0.477 | 4.09 |
| ACCCGGAGGACAAAGGTCAGAGCTACGCCAGTGA | 4 | 4.23 | 1.65 | 3.55 | 0.448 | 5.01 | 6.33 | 6.32 | 3.97 | 5.95 | 0.224 | 2.99 | -0.0126 | -0.296 | 2.98 | 4.14 | 0.302 | 5 | 0.962 | 4.51 |
| ACTATTAGCTGACTTAGGGCAACCGATACGACGC | 0.00773 | -0.128 | 0.194 | -0.149 | 0.546 | -0.0754 | 0.886 | 0.11 | -0.102 | 0.0192 | 0.43 | 0.75 | 1.05 | 1.38 | 0.825 | -0.173 | -0.168 | 0.142 | 1.14 | 0.676 |
| GCTTGTAAATCAAGGTTAAGAAAGACTAAGCTAA | 0.61 | 1.71 | 0.223 | 0.926 | -0.355 | 1.56 | 0.214 | 0.467 | 0.122 | 0.622 | 0.268 | 0.664 | -0.64 | 0.161 | 0.00597 | 0.564 | -0.123 | 1.05 | -0.0975 | 0.808 |
| ATCTCTGGGTAAAAGTTCAGTGAATCCCGAGGAT | 0.844 | 1.38 | 1.37 | 1.04 | 1.4 | 4.12 | 7.38 | 7.77 | 6.93 | 9.04 | 1.87 | 3.69 | 1.17 | 1.44 | 1.47 | 2.03 | 1.5 | 1.97 | 0.896 | 2.59 |
| TCGAGTAGGTTAGTCGGGGCGTTCAGCCAACATA | -0.0524 | -0.272 | -0.481 | -0.0286 | -1.19 | 0.148 | -0.893 | 0.268 | 0.61 | 0.186 | 1.73 | 0.976 | -0.368 | -0.973 | -0.66 | -0.237 | -0.771 | -0.294 | -0.96 | 0.0731 |
| CGTCCATGGTCAGAGAGGTCAGTGAATGCCGAGT | 1.59 | 1.68 | 0.897 | 1.84 | -0.375 | 2.51 | 0.301 | 0.981 | -0.535 | 0.219 | 0.536 | 0.857 | -0.938 | -0.643 | 1.93 | 3.11 | 1.73 | 2.87 | 0.23 | 3.52 |
| CCTTACGGGTCACTGACTGGTTATAGCATTTGGA | 5.56 | 3.75 | 0.422 | 3.15 | -0.0702 | 4.99 | 4.13 | 4.14 | 1.38 | 2.81 | 3.65 | 3.69 | 0.987 | 0.315 | 3.15 | 3.1 | 0.287 | 4.06 | 2.05 | 4.02 |
| CCTTACGGGTCAAGGTTATGGCACGGGTGGTACG | 5.49 | 3.7 | 0.0981 | 2.81 | -0.233 | 4.86 | 4.26 | 4.73 | 1.8 | 3.51 | 1.51 | 3.59 | -0.207 | -0.604 | 1.88 | 3.27 | 0.134 | 4.13 | 1.04 | 4.04 |
| AGTCAAAGTTCACTAGGTAACGGAAGATTCAGCT | 4.46 | 5.19 | 2.4 | 3.15 | 1.03 | 4.82 | 6.78 | 6.56 | 3.1 | 5.71 | 2.88 | 4.85 | 0.928 | 0.734 | 2.34 | 4.05 | 2.12 | 3.09 | 1.02 | 4.71 |
| GCAGACAGGGGAAACGCAGGTAACTCAGGGTGGC | -0.526 | -0.555 | -0.616 | -0.597 | -1.27 | -0.505 | 0.299 | -0.604 | -1.01 | -0.89 | -0.682 | -0.536 | 0.0572 | -0.175 | -1.42 | -0.626 | -0.571 | -0.366 | -1.03 | -0.337 |
| ATCTCTAGGTAAAGTTCAGTAAAAGATCGATAGA | 1.06 | 1.77 | 1.7 | 1.29 | 0.992 | 2.18 | 2.91 | 4.22 | 2.52 | 4.14 | 2.04 | 2.45 | 1.82 | 0.984 | 2.05 | 2.07 | 2.09 | 1.42 | 2.26 | 2.82 |
| CAAACTAGGCCAAGAGGTCAAAGTCCGCTTCCCG | 5.17 | 5.51 | 4.77 | 4.72 | 1.13 | 5.68 | 6.86 | 6.66 | 5.68 | 6.63 | 6.71 | 6.57 | 1.38 | 0.62 | 2.87 | 5.62 | 1.75 | 6.34 | 1.51 | 4.2 |
| ATATGTAGGTTAAGAGTCATTCAGGTTGGTTCGC | 0.855 | 1.47 | 0.703 | 1.18 | 0.774 | 4.58 | 8.36 | 7.68 | 6.62 | 8.28 | 7.43 | 7.13 | 1.39 | 1.44 | 2 | 1.5 | 0.614 | 1.5 | 1.72 | 1.42 |
| GGAACGAGGGCAAGTTGATATCAGAGTTTGATGG | 0.903 | 0.358 | -0.105 | 0.453 | -0.362 | 1.73 | 1.22 | 1 | 0.0363 | 0.552 | 3.98 | 2.65 | 0.634 | 0.177 | 0.61 | 0.864 | 0.655 | 0.687 | -0.152 | 2.57 |
| CCTCGGAGGACATCAGGAGGTCAGAGCTGCCAGA | 1.63 | 1.87 | 1.11 | 1.17 | -0.894 | 1.93 | 0.267 | 0.414 | -0.801 | -0.136 | -0.368 | 0.307 | -1.23 | -1.84 | 1.23 | 2.19 | 0.0732 | 2.43 | 0.115 | 2.74 |
| CGTCCAAGGTCAGAGTGGTCAGTGAATGCCGAGT | 4.91 | 3.23 | 0.338 | 2.49 | -0.0536 | 3.83 | 1.79 | 2.5 | 0.0236 | 1.35 | 2.5 | 2.37 | -0.175 | -0.939 | 2.59 | 2.78 | 1.03 | 3.16 | 0.908 | 4.8 |
